In all, about 48,000 compounds went through this assay and about 13,000 (27%) showed an effect of 50% or more. Some of the results follow.
These compounds were tested on Wolbachia pipientis (assay: Anti-Wolbachia Cell-Based Screen). Conditions: 5 µM.
Assay type: functional
Set-up: scale not given: in the data most compounds retested in dose-response had high values

| SMILES | Percent Effect [%] |
| --- | --- |
| Cc1cn2nc(N3CCCCC3Cn3cccn3)sc2n1 (stereo not given) | 120.6 |
| CC1(C(=O)NCCc2ccc(F)cc2)CCOCC1 | 104.4 |
| CCO[C@H]1CCN(S(=O)(=O)c2cn(C)cn2)[C@H]1Cc1ccccc1.O=C(O)C(F)(F)F | -2.456 |
| CN(C)C(=O)c1ccc2c(c1)N(C)C(CC(=O)NCc1ncc[nH]1)CO2 (stereo not given) | -21.18 |
| O=C(c1cccnc1)N1CCC(Oc2cccc(C(F)(F)F)c2)CC1 | 6.335 |
| COc1ccccc1N1CCN(c2nc(N)nc3[nH]cnc23)CC1 | 106.2 |
| O=C(CN1CCCCC1Cn1cncn1)NCCC1=CCCCC1 (stereo not given) | -14.45 |
| Cn1ccc2c(C(=O)NCCCS(C)(=O)=O)cccc21 | -9.064 |
| CS(=O)(=O)N1CCOCC2(CN(Cc3ccco3)CCO2)C1.O=C(O)C(F)(F)F (stereo not given) | -8.773 |
| Cc1cnc(C(=O)N2C[C@@H]3[C@@H](C2)OCC(=O)N3CC2CCCC2)cn1 | 9.694 |
| CN(C)S(=O)(=O)N1C[C@H]2CCC[C@@]2(COCc2ccccn2)C1.O=C(O)C(F)(F)F | 5.963 |
| CC(NS(=O)(=O)CC1(C#N)CCCC1)c1cccc(-n2cccn2)c1 (stereo not given) | -9.973 |
| Cc1ccnc(NC(=O)c2cccc(OCc3nnnn3C)c2)c1 | 92.28 |
| N#Cc1ccccc1C(=O)NCCC1CN(Cc2ccco2)CCO1 (stereo not given) | 86.72 |
| COCCN(Cc1ccoc1)C(=O)c1ccccc1Cl | -4.504 |
| CS(=O)(=O)N1CCN(C(=O)c2ccco2)[C@H]2CS(=O)(=O)C[C@H]21 | -4.132 |
| c1ccc(CCN2CCOC(CNc3cccnn3)C2)nc1 (stereo not given) | 95.59 |
| Cc1nc(CN2C(=O)COC3(CCN(Cc4nccs4)CC3)C2C)cs1.O=C(O)C(F)(F)F (stereo not given) | -7.401 |
| Cn1cccc(NC(=O)COc2ccc(Cl)cc2)c1=O | -8.548 |
| CC(=O)N1CCCC1c1ccc(Br)cn1 (stereo not given) | 103.5 |
| O=C(O)CCc1cn(C2CCN(c3ncccc3Cl)CC2)nn1 | -1.723 |
| CC(C)c1cc(N2CCC(N(C)C)C2)n2nccc2n1 (stereo not given) | 10.32 |

| SMILES | Percent Effect [%] |
| --- | --- |
| CCC1CN(CCNC(C)=O)CCN1CCOC (stereo not given) | 1.458 |
| Cn1cc(-c2cnc(-c3ccnn3C)nc2)cc1C(=O)N1CCCC1 | 85.82 |
| O=C(c1ccc(C2CCCO2)s1)N1CCN(c2ccccc2F)CC1 (stereo not given) | 2.107 |
| Cc1cc(C(=O)N2CCCC2CN2CCCC2)no1 (stereo not given) | 0.09079 |
| COc1ccc(CN(Cc2cncn2C)CC2CCCO2)c(OC)c1.O=C(O)CC(O)(CC(=O)O)C(=O)O (stereo not given) | -9.808 |
| CN(C)CCN1CC2(CCC1=O)CCN(C(=O)c1ccn(C)n1)CC2 | 6.742 |
| Cc1cc(CCCC(=O)NC2CCN(C)C2=O)c(C)s1 (stereo not given) | -2.482 |
| COc1cccc(C2CCCN2Cc2nc3c(cnn3C)c(=O)[nH]2)c1 (stereo not given) | -3.209 |
| CC(C)C[C@H](N)COc1cccc(F)c1Oc1ccc(Cl)cc1 | 75.53 |
| COCCOc1ncccc1C(=O)N1CCCn2ncnc21 | -1.947 |
| Cc1cc(CC(=O)NCc2ccnc(OCC(F)(F)F)c2)no1 | -12.47 |
| Cl.O=C1NCCCCC1NCc1csc(-c2ccccn2)n1 (stereo not given) | -2.48 |
| CCOCc1cnc2n1CCN(C(=O)Cc1ccco1)C2C (stereo not given) | -11.07 |
| O=C(CN1CCN(c2ccc3nncn3n2)CC1)NC1CCCC1 | 0.9347 |
| Cl.c1cncc(CNCc2cccs2)c1 | 109.5 |
| CCc1ncc(C(=O)N2CCn3c(CC)nnc3C2)s1 | -2.408 |
| Cc1cc(C)n(CC2CCCN2C(=O)c2ccnc(N(C)C)c2)n1 (stereo not given) | 141.4 |
| CC(C)c1nn(C)c(Cl)c1CNC1CCOc2ccccc21.Cl (stereo not given) | -8.066 |
| CCC(NC(=O)c1cnc(N(C)C)nc1C)c1ccncc1 (stereo not given) | -21.92 |
| Cc1nn(C)c(C)c1C1CCCN1Cc1nc(C2CC2)no1 (stereo not given) | -2.837 |
| CC(=O)N1CCOC2(CCCN(Cc3ccc(N(C)C)cc3)C2)C1 (stereo not given) | -2.682 |
| CC(C)(O)CN1CCN(C(=O)COCC(F)(F)F)CC1 | 2.26 |

| SMILES | Percent Effect [%] |
| --- | --- |
| CS(=O)(=O)CCCSCc1ccc(Br)c(F)c1 | -6.245 |
| CO[C@H]1C[C@@H](O)C12CCN(Cc1nc(C(F)(F)F)no1)CC2 | 107.1 |
| CCn1ncc(S(=O)(=O)N[C@@H]2CC[C@@H](n3ccnc3)[C@@H]2O)c1C | 136.9 |
| CC(C)CCc1noc(CN2CCCC(CNS(N)(=O)=O)C2)n1 (stereo not given) | -3.11 |
| CCn1cnnc1CNC(=O)NC(C)c1cccs1 (stereo not given) | 5.383 |
| O=C(c1sccc1Br)N1CCOCC1 | 7.49 |
| CCCN1CC2(CCN(C)CC2)CC1C(=O)NCCn1ccc(C)n1 (stereo not given) | 5.137 |
| CCn1cc2c(n1)CN(S(=O)(=O)c1cccnc1)CC2COC.O=C(O)C(F)(F)F (stereo not given) | -12.46 |
| COCCNC(=O)NC1(c2nc(-c3ccncc3)no2)CCCCC1 | -5.967 |
| Cn1ccnc1CN1CCC2(CC1)CC(NC(=O)c1ccccn1)CO2.O=C(O)C(F)(F)F (stereo not given) | -5.802 |
| CCS(=O)(=O)N1Cc2cncn2CC(C(=O)NCC2CC2)C1 (stereo not given) | 119.2 |
| Cc1ccc(C(=O)Nc2cn[nH]c2)cc1C | -10.82 |
| COc1nc2c(cc1C(=O)N1C[C@@H](N)C[C@H]1C(=O)NC(C)C)CCC2 | 2.559 |
| CCc1nc(C2CCCN(c3ncccn3)C2)no1 (stereo not given) | 22.68 |
| CCNC(=O)[C@@H]1CCCN1[C@@H](C(=O)NC)c1ccccc1OC.Cl | 2.638 |
| COc1cccc(CNC[C@H]2COCc3nc4cccnc4n32)n1 | -3.627 |
| Cc1cc(N2CCN(Cc3ccccc3)CC(O)C2)nc(N)n1 (stereo not given) | 4.027 |
| Cc1cnc(N2CCC3(CCCN(c4ncc(F)cn4)C3)C2)nc1 (stereo not given) | 103 |
| CC(C)Oc1cccc(C(O)CNC(=O)CCc2ccncc2)c1 (stereo not given) | -6.251 |
| CCOC(C)c1nc(CN2CCN(CC(F)F)CC2)cs1 (stereo not given) | -28.37 |
| CC1(C)CN(CC(F)(F)F)CCN1CC(=O)NC1CCCC1 | 1.341 |

— ChEMBL document CHEMBL3988442, “University of Dundee, Small-Polar-MMV Screening Library” (2021)
